HT1080NT lethal: kills 2HG-producing HT-1080-NT fibrosarcoma cells; HT-1080-NT fibrosarcoma viability, CellTiter-Glo ATP luminescence, 48 h; Potency, µM (doses to about 46.1 µM), without a hit: top-dose activity, negative = less viability, usual class: cytotoxic; actives 1.6% (n = 360,000); AID 686970;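 further: NT is the 2HG producing partner of a matched IDH1 knockdown line; potency means the concentration at half of the fitted maximal effect; 0% = DMSO-treated cells and -100% = media-only wells without cells; nearly all actives have a fitted effect of over 55% in size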
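Fibrosarcoma NT cells, 750 per well in 5% FBS RPMI, were exposed to compound for 48 hours. Viability: CellTiter-Glo luminescence.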
IL1B secr inh: inhibitors of inflammasome signaling (IL-1 beta secretion); THP-1 LPS/ATP IL-1B secretion, AlphaLISA, 16 h; active compounds read low; activity change, % at 57.5 µM; actives 4.7% (n = 360,000); AID 743279; in the data active means activity change below about -50%; inconclusive means mostly about -30% to -49%
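THP-1 cells pretreated 1 hr with compounds (up to 57.5 uM final), then stimulated with LPS (250 ng/mL final) plus ATP (1.25 mM final); secreted IL-1B measured by AlphaLISA after 16 hr, decreased signal indicating inhibition.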
TDP1 cell noCPT: qHTS for Inhibitors of human tyrosyl-DNA phosphodiesterase 1 (TDP1): qHTS in cells in absence of CPT. Potency, µM (series often up to 46.2 µM), inactives show top-dose activity change, negative = growth inhibition, most hits filed as inhibitors. DT40 Tdp1-/- hTDP1 cells, no CPT, ATP luminescence, 48 h. actives 15% (n = 420,000). AID 686978, 2013; further: potency means the concentration at half of the fitted maximal effect; nearly all actives have a fitted effect of over 55% in size
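Chicken DT40 Tdp1-/- cells complemented with human TDP1, screened without camptothecin (DMSO vehicle only), 400 cells/well. Compounds pin-transferred, cells incubated at 37 °C for at least 48 hr. Growth read as ATP-dependent luminescence (CellTiter-Glo, 30 min at RT).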
HT1080 IDH1KD tx: kills HT-1080 cells with IDH1 knockdown; HT-1080 IDH1 knockdown viability, ATP luminescence, 48 h; actives 2% (n = 360,000); AID 686971; Potency, µM (highest dose often 46.1 µM), for the others: at the highest dose activity, negative = toxicity, actives largely listed as cytotoxic;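 further: potency means the concentration at half of the fitted maximal effect; 0% = DMSO wells and -100% = cell-free medium wells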
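Knockdown cells (IDH1KD HT-1080) received compounds 2 h after plating at 750 cells/well and were kept 48 h at 37 °C in 5% FBS RPMI. A CellTiter-Glo luminescence read gave % activity for curve fitting.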
TDP1 cell CPT: growth inhibition of DT40 Tdp1-/-;hTDP1 cells with camptothecin (screen for TDP1 inhibitors) | chicken DT40 Tdp1-/-;hTDP1 cells + 20 nM CPT, ATP luminescence, 48 h | Potency, µM (titrated, usually from 46.2 µM), inactives show top-dose activity change, negative = growth inhibition, most hits filed as inhibitors | actives 12% (n = 420,000) | AID 686979; further: potency means the concentration at half of the fitted maximal effect; nearly all actives have a fitted effect of over 55% in size
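Cell growth measured by CellTiter-Glo luminescence after a minimum 48 h, 37 C compound exposure with 20 nM CPT in Tdp1-knockout DT40 cells stably expressing hTDP1, seeded 400/well; qHTS titration format.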
Numbers without * were called inactive. The list is not random: actives were taken first. Their share in the collection is about 19%. Unless noted, the call rests on the fitted dose curve; in most records, active means well fitted curve in the direction sought with a large enough effect; inconclusive means small, poorly fitted or top-dose-only effect, or another doubt; inactive means no such curve, though single readings can be large; an effect the other way counts as inactive or inconclusive. Unless noted, on the % scale 0 is the no-effect control and ±100 the full control effect.

Results for O=Cc1c(N2CCC3(CC2)OCCO3)nc2ccccn2c1=O ?
HT1080NT lethal: 12.2%; IL1B secr inh: -1.3; TDP1 cell noCPT: -11.0%; HT1080 IDH1KD tx: 8.7%; TDP1 cell CPT: -17.3%

Results for Cn1cccc1Cc1nnc(SCC(=O)Nc2ccccc2F)n1CCc1ccccc1 ?
HT1080NT lethal: -8.7%; IL1B secr inh: inconclusive; TDP1 cell noCPT: -24.1%; HT1080 IDH1KD tx: 0.6%; TDP1 cell CPT: -26.6%

Results for COc1ccc(NS(=O)(=O)c2ccc(N/N=C(\C)c3ccncc3)c([N+](=O)[O-])c2)cc1 ?
HT1080NT lethal: -22.4%; IL1B secr inh: 22.3; TDP1 cell noCPT: 7.31µM*; HT1080 IDH1KD tx: inconclusive; TDP1 cell CPT: 11.6µM*

What do the screens show for `COc1ccc(-c2nnn(CC(=O)N(CC(=O)NC3CCCC3)c3ccccc3F)n2)cc1OC`?
HT1080NT lethal: -17.3%; IL1B secr inh: -9.0; TDP1 cell noCPT: -24.5%; HT1080 IDH1KD tx: 8.8%; TDP1 cell CPT: inconclusive

How did Cc1ccc(CNS(=O)(=O)c2cnc(N)nc2)cc1 do in these assays?
TDP1 cell noCPT: 3.1%; TDP1 cell CPT: -0.6%

What do the screens show for `CC1=CC(C)(C)N2C(=O)C3(C(C#N)=C(N)Oc4cc(O)ccc43)c3c(C)c(C)cc1c32` (centres undefined)?
HT1080NT lethal: inconclusive; IL1B secr inh: -73.3*; TDP1 cell noCPT: inconclusive; HT1080 IDH1KD tx: inconclusive; TDP1 cell CPT: inconclusive

How did COc1ccc(/C=C/C(=O)OCC(=O)NCc2ccco2)cc1OC do in these assays?
HT1080NT lethal: -1.8%; IL1B secr inh: 28.3; TDP1 cell noCPT: inconclusive; HT1080 IDH1KD tx: -9.7%; TDP1 cell CPT: -19.1%

What do the screens show for `NC(c1csc(Nc2cc(Oc3ccccc3)ncn2)n1)c1ccccc1Cl` (centres undefined)?
HT1080NT lethal: inconclusive; IL1B secr inh: -88.7*; TDP1 cell noCPT: inconclusive; HT1080 IDH1KD tx: inconclusive; TDP1 cell CPT: inconclusive

Results for COC(=O)c1ccc(NC(=O)CSC2=NCCN2)cc1 ?
HT1080NT lethal: inconclusive; IL1B secr inh: -53.4*; TDP1 cell noCPT: 14.6µM*; HT1080 IDH1KD tx: -24.4%; TDP1 cell CPT: inconclusive

How did Cc1cc([N+](=O)[O-])nn1Cc1noc(C(=O)NCCc2ccccn2)n1 do in these assays?
HT1080NT lethal: 6.7%; IL1B secr inh: 19.1; TDP1 cell noCPT: 13.0%; HT1080 IDH1KD tx: -0.1%; TDP1 cell CPT: -2.7%

Results for O=C(NC(Cc1cn(Cc2ccccc2)cn1)C(=O)O)OCC1c2ccccc2-c2ccccc21 (centres undefined) ?
HT1080NT lethal: 10.4%; IL1B secr inh: -7.3; TDP1 cell noCPT: 13µM*; HT1080 IDH1KD tx: 17.4%; TDP1 cell CPT: 14.6µM*

Results for C=CCC(CC=C)(CNC(=O)C(=O)Nc1cc(C)ccc1OC)c1ccc(OC)c(OC)c1 ?
TDP1 cell noCPT: 16.4µM*; TDP1 cell CPT: 8.2µM*

What do the screens show for `O=C(Cc1ccccc1)N/N=C/c1ccc2cccc(O)c2n1`?
HT1080NT lethal: -28.5%; IL1B secr inh: -18.1; TDP1 cell noCPT: 2.59µM*; HT1080 IDH1KD tx: inconclusive; TDP1 cell CPT: 2.06µM*

How did CC(C)(C)OC(=O)N/N=C\c1ccc([N+](=O)[O-])s1 do in these assays?
HT1080NT lethal: -17.5%; IL1B secr inh: -18.7; TDP1 cell noCPT: inconclusive; HT1080 IDH1KD tx: -19.9%; TDP1 cell CPT: -1.3%

What do the screens show for `O=C(CSc1oc(-c2ccccc2)nc1S(=O)(=O)c1ccc(Cl)cc1)c1ccccc1`?
TDP1 cell noCPT: 18.4µM*; TDP1 cell CPT: 14.6µM*

How did COc1ccc2c(=O)c(-c3ccc(C)cc3)c(-c3ccccc3)oc2c1 do in these assays?
HT1080NT lethal: 18.7%; IL1B secr inh: 0.0; TDP1 cell noCPT: 7.31µM*; HT1080 IDH1KD tx: 9.3%; TDP1 cell CPT: 11.6µM*

What do the screens show for `COc1ccc(Nc2nc(-c3sc(N)nc3C)cs2)cc1`?
HT1080NT lethal: -25.7%; IL1B secr inh: -29.2; TDP1 cell noCPT: inconclusive; HT1080 IDH1KD tx: -4.6%; TDP1 cell CPT: inconclusive

Results for O=C(Nc1cccc(NC(=O)c2ccc(Cl)cc2Cl)c1)c1cccnc1 ?
HT1080NT lethal: -15.3%; IL1B secr inh: -53.9*; TDP1 cell noCPT: inconclusive; HT1080 IDH1KD tx: -5.2%; TDP1 cell CPT: inconclusive

Screens deposited in PubChem by National Center for Advancing Translational Sciences (NCATS).
